Screening data as filed in PubChem.
In the library only some 2.5% were active in any assay of this set; here they are far more common.
TMEM16A inh: TMEM16A chloride channel inhibitors, primary screen, cell-based, HTS | Anoctamin-1 (Mus musculus), Q8BHY3 | HEK293 TMEM16A/YFP iodide influx fluorescence, ionomycin | normalized B-score (activity score, 25-100; higher = stronger inhibition) at 10 µM | 310,000 tested, 1.2% active | AID 588511, 2011;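 active = ratio plate-corrected score three or more library SD toward inhibition, starting fluorescence score within five deviations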;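 also: score derived from kinetic fluorescence span divided by baseline fluorescence per well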
Target sequence (Q8BHY3 whole entry, looked up): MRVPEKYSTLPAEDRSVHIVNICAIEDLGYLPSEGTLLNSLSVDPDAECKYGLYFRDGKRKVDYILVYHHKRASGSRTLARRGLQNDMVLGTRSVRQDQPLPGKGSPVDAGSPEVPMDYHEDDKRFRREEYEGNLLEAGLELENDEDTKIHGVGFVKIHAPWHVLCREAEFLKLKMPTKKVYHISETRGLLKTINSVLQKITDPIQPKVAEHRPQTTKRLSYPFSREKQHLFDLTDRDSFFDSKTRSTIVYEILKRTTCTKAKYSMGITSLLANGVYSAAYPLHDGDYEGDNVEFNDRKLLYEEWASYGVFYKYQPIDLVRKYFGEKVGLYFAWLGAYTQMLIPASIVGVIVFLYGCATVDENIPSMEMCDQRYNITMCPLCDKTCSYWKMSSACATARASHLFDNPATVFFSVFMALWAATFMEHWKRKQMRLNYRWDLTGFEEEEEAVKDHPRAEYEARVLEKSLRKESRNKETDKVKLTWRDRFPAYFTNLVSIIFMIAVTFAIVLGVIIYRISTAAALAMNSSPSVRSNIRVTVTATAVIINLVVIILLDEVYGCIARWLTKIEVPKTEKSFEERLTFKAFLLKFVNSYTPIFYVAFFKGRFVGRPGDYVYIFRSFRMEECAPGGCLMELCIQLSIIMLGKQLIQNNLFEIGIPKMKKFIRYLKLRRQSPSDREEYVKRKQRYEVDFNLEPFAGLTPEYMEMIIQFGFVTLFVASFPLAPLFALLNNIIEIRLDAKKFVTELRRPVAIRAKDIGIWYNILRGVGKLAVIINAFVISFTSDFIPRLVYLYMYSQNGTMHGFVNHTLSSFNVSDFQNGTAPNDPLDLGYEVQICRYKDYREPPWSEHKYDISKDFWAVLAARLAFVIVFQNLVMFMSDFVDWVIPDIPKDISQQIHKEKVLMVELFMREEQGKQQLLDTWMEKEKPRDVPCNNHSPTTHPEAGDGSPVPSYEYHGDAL
PKA-R1A act: activators of PKA-R1A holoenzyme, primary screen, biochemical, fluorescence polarization, Cy5-IP20, bovine R1A, mouse PKAc; 340,000 tested, 0.083% active; activation, % at 11.4 µM; PKA-R1A dissociation; scaled: DMSO 0%, 113 µM cGMP 100%; cAMP-dependent protein kinase type I-alpha regulatory subunit (Bos taurus) + …;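 active = percent activation above the mean of all tested compounds plus 3 SD, cut at about 19% in these data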;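 also: higher means more PKAc released from R1A so a rise in polarization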
PKA-R2B activ: activators of PKA-R2B holoenzyme, primary screen, biochemical, fluorescence polarization, Cy5-IP20, human; cAMP-dependent protein kinase catalytic subunit beta (Homo sapiens) + cAMP-dependent …; PKA-R2B holoenzyme dissociation; R2B truncated from residue 108, S112A mutant; 0% DMSO only, 100% 113 µM cGMP; activation, % at 11.4 µM; 340,000 tested, 0.079% active; AID 504700, 2011;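 active = activation above a cutoff set at the mean over all compounds plus 3 SD, cut at about 18% in these data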;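 also: higher means more holoenzyme dissociation and a rise in polarization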
CHT block: inhibitors of human choline transporter CHT; High affinity choline transporter 1 (Homo sapiens), Q9GZV3; CHT-expressing cells, membrane potential dye, choline response; hits give low values; B-score at 10 µM; 310,000 tested, 0.86% active;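 active = B-score over 3 SD under the library average, and starting fluorescence ratio not unusually high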;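 also: choline stimulus applied at its EC90 after an EC20 pre-addition; B-score computed on integrated fluorescence ratio after choline addition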
TMEM16A act: TMEM16A chloride channel activators or potentiators, primary screen, cell-based, HTS; Anoctamin-1 (Mus musculus), Q8BHY3; HEK293 TMEM16A/YFP-H148Q/I152L, iodide quench fluorescence; hits give low values; B-score at 10 µM; 340,000 tested, 0.3% active; AID 623877, 2012;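 active = fluorescence-ratio B-score plate-corrected deviation score at least 3 library SD below zero, with starting fluorescence score within 5 deviations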;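 also: channel opened by trigger with iodide after compound preincubation; score built on the fluorescence ratio of max minus min over baseline; more negative score means more quench and so TMEM16A activation or potentiation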
CHT PAM: CHT positive allosteric modulators, primary screen, cell-based, membrane potential dye, choline EC20; 310,000 tested, 0.49% active; AID 488977, 2010; CHT-expressing cells; hits give high values; LV-AA mutant CHT in HEK293 cells; B-score at 10 µM;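 active = initial fluorescence not abnormally high and integrated response B-score, plate-corrected, over 3 SD above library mean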
TMEM16A reconf: TMEM16A chloride channel inhibitors, confirmation, cell-based, re-confirmation; shares compounds with TMEM16A inh; HEK293 TMEM16A/YFP-H148Q, iodide quench fluorescence; ionomycin added to raise cell calcium; inhibition, % at 10 µM; 2,300 tested, 39% active;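 active = mean duplicate percent inhibition, scaled so buffer wells are 0 and the reference blocker 100, over three buffer SD above buffer mean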
TMEM16A Ca cntr: calcium mobilization in TMEM16A/YFP HEK293 cells, confirmation, counter-screen for TMEM16A inhibitor project; AID 652231, 2013; calcium response (% of ionomycin), % at 10 µM; 2,300 tested, 2% active; Fluo4 calcium mobilization; shares compounds with TMEM16A inh;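 active = duplicate-averaged calcium signal over 20% of the ionomycin maximum, relative to buffer baseline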;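 also: each well's signal is peak minus trough fluorescence divided by its pre-addition baseline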
Parental YFP cnt: iodide YFP quench changes in parental YFP-HEK293, counter-screen for TMEM16A inhibitor project, cell-based | shares compounds with TMEM16A inh | ionomycin | YFP ratio F(max-min)/F0 at 10 µM | 2,300 tested, under 10 active | AID 652233, 2013;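 active = yellow fluorescent protein signal ratio exceeding the buffer control mean by over 5 SD of those controls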;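 also: ratio is mean of duplicate wells from kinetic YFP trace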
ClC-1 rat inh: ClC-1 chloride channel inhibition, selectivity assay for TMEM16A inhibitor project, cell-based, voltage-dependent ClC-1; shares compounds with TMEM16A inh; CHO ClC-1-YFP, iodide influx fluorescence quench; iodide control reads 0, buffer control 100; ratio percent, % at 10 µM; 2,300 tested, under 10 active; AID 652236, 2013;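 active = duplicate-mean ratio percent above the mean of iodide-only control wells, which defines zero, plus 5 of their SD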;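 also: higher percent means stronger block of ClC-1 iodide influx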
A number is an active result; – = inactive; · = not tested or not shown.

SMILES	TMEM16A inh	PKA-R1A act	PKA-R2B activ	CHT block	TMEM16A act	CHT PAM	TMEM16A reconf	TMEM16A Ca cntr	Parental YFP cnt	ClC-1 rat inh
COc1ccc(NC(=O)N(C)C[C@H]2Oc3ccc(NC(=O)Nc4ccc(C(F)(F)F)cc4)cc3C(=O)N([C@H](C)CO)C[C@@H]2C)cc1	·	–	–	·	–	·	·	·	·	·
CCC1SC2=NC(C)=C(C(=O)OCC(C)C)C(/C=C/c3ccccc3OC)N2C1=O (configuration not stated)	100	–	–	–	–	–	–	–	–	–
Cc1cn([C@H]2C[C@H](O)[C@@H](CNC(=O)[C@H](N)C3CC3)O2)c(=O)[nH]c1=O	·	–	–	·	·	·	·	·	·	·
COc1ccc(C)cc1NC(=O)CSc1nnc(COc2ccc(C)cc2)n1Cc1ccco1	25	–	–	–	–	–	–	–	–	–
CC1CCCN(C(=O)Cc2cn(Cc3cccc(Cl)c3)c3ccccc23)C1 (configuration not stated)	100	–	–	–	–	–	24%	–	–	–
CCCCCC(=O)N1C[C@@H](n2cc(C3CC3)nn2)[C@H](O)C[C@@H]1c1ccc(OC)cc1	·	–	–	·	·	·	·	·	·	·
COc1ccc(N(CC(=O)N2CCc3ccccc3C2)S(C)(=O)=O)cc1Cl	–	–	–	–	–	–	·	·	·	·
COc1cccc(CN2CC(C(=O)N3CCN(C(C)C)CC3)CCC2=O)c1 (configuration not stated)	–	–	–	–	–	–	·	·	·	·
O=C(COC(=O)C1(c2ccc(F)cc2)CCCC1)Nc1ncc(C(F)(F)F)cc1Cl	100	–	–	–	–	–	55%	–	–	–
Cc1cc(C)cc(-n2c(C)cc(/C=N/NC(=O)CSc3ncccn3)c2C)c1	25	–	–	–	–	–	–	–	–	–
CC(C)c1ccccc1OCC(=O)NCC(c1cccs1)N1CCOCC1 (configuration not stated)	100	–	–	–	–	–	34%	–	–	–
O=C(NNC(=O)c1n[nH]c2ccccc12)c1ccccc1	·	–	–	·	–	·	·	·	·	·
Cc1cc(C)nc(/N=C(\N)Nc2ccc(OCCC(C)C)cc2)n1	100	–	–	–	–	–	29%	56%	–	–
CCOC(=O)CSc1nnc2n1C(C)(C)Cc1ccccc1-2	–	–	–	–	–	–	·	·	·	·
O=C(CSc1nnc(Cc2cc(=O)[nH]c(=O)[nH]2)n1-c1ccccc1)N1CCCCC1	–	–	–	–	–	–	–	–	–	–
c1ccc(-c2nnc(OCC3CCCO3)c3ccccc23)cc1 (configuration not stated)	–	–	–	–	–	–	·	·	·	·
CCOc1cc(S(=O)(=O)NCc2ccccn2)c(C)cc1C	100	·	·	–	·	–	–	–	–	–
Nc1nc(N)nc(Cc2ccccc2O)n1	·	–	–	·	–	·	·	·	·	·
